Test [1] in a line: A CellTox Green Cytotoxicity Assay to monitor cytotoxicity in HEK293 cells - 40 hour (AID 1224871). Further: nearly all actives have a fitted effect of over 45% in size. Further: potency means the concentration at half of the fitted maximal effect. A digest of the protocol:
(§1)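 Cytotoxicity was tracked continuously in HEK293 cells by a DNA-binding dye excluded from viable cells. Compounds were transferred in DMSO 5 h after seeding; fluorescence was recorded at intervals up to 40 h.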

Test [2] can be described thus: qHTS RealTime-Glo MT Cell Viability Assay in HEK293 cells - 16 hour (AID 1224872). Further: nearly all actives have a fitted effect of over 50% in size. Further: potency means the concentration at half of the fitted maximal effect. In outline:
(§2)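 Reads taken at 0, 8, 16, 24, 32 and 40 h from the same wells. HEK293 cells (600/well) carried RealTime-Glo reagents from seeding, with compound added after a 5 h settle at 37 C.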
On the technique in general: Quantitative high-throughput screening tests each substance at several concentrations.

Test [3] in a line: qHTS RealTime-Glo MT Cell Viability Assay in HepG2 cells - 8 hour (AID 1224873). Further: nearly all actives have a fitted effect of over 55% in size. Further: potency means the concentration at half of the fitted maximal effect. In outline:
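HepG2 cells (600/well) mixed with RealTime-Glo MT reagent, settled 5 h at 37 C/5% CO2 before compound addition. Nonlytic NanoLuc luminescence from viable-cell prosubstrate reduction read repeatedly during 40 h treatment at 37 C.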

The nature of test [4]: qHTS RealTime-Glo MT Cell Viability Assay in HEK293 cells - 40 hour (AID 1224874). Further: nearly all actives have a fitted effect of over 50% in size. Further: potency means the concentration at half of the fitted maximal effect. Particulars: RealTime-Glo luminescence; max response: stronger effect = lower value. A digest of the protocol:
(§3)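 Nonlytic bioluminescent viability monitoring. HEK293 at 600 cells/well with reagent; 5 h settle; compound transfer by pintool; plates held at 37 C and read at set time points.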

Test [5] in a line: A CellTox Green Cytotoxicity Assay to monitor cytotoxicity in HEK293 cells - 24 hour (AID 1224875). Further: nearly all actives have a fitted effect of over 45% in size. Further: potency means the concentration at half of the fitted maximal effect. In outline:
as §1

Test [6] in a line: A CellTox Green Cytotoxicity Assay to monitor cytotoxicity in HepG2 cells - 16 hour (AID 1224876). Further: nearly all actives have a fitted effect of over 45% in size. Further: potency means the concentration at half of the fitted maximal effect. In outline: (§4)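 Real-time, homogeneous cytotoxicity readout: dead-cell DNA staining by CellTox Green in HepG2 monolayers, fluorescence measured at timed intervals up to 40 h of continuous compound exposure.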
The nature of test [7]: qHTS RealTime-Glo MT Cell Viability Assay in HepG2 cells - 32 hour (AID 1224877). Further: nearly all actives have a fitted effect of over 55% in size. Further: potency means the concentration at half of the fitted maximal effect. In outline:
(§5)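 HepG2 suspension premixed with RealTime-Glo reagents is plated at 600 cells per well and left 5 h at 37 C/5% CO2. Compounds in DMSO then go in, and bioluminescence reflecting viable cell number is recorded over 40 h.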

A short description of test [8]: A CellTox Green Cytotoxicity Assay to monitor cytotoxicity in HepG2 cells - 24 hour (AID 1224878). Further: nearly all actives have a fitted effect of over 45% in size. Further: potency means the concentration at half of the fitted maximal effect. A digest of the protocol: as §4
Test [9] in a line: A CellTox Green Cytotoxicity Assay to monitor cytotoxicity in HepG2 cells - 40 hour (AID 1224879). Further: nearly all actives have a fitted effect of over 40% in size. Further: potency means the concentration at half of the fitted maximal effect. In outline: as §4
Test [10] can be described thus: qHTS RealTime-Glo MT Cell Viability Assay in HEK293 cells - 0 hour (AID 1224880). Further: nearly all actives have a fitted effect of over 45% in size. Further: potency means the concentration at half of the fitted maximal effect. In outline:
as §3

A short description of test [11]: A CellTox Green Cytotoxicity Assay to monitor cytotoxicity in HEK293 cells - 32 hour (AID 1224881). Further: nearly all actives have a fitted effect of over 40% in size. Further: potency means the concentration at half of the fitted maximal effect. In outline: as §1
Test [12] can be described thus: A CellTox Green Cytotoxicity Assay to monitor cytotoxicity in HepG2 cells - 0 hour (AID 1224882). Further: nearly all actives have a fitted effect of over 35% in size. Further: potency means the concentration at half of the fitted maximal effect. In outline:
as §4

A short description of test [13]: A CellTox Green Cytotoxicity Assay to monitor cytotoxicity in HepG2 cells - 32 hour (AID 1224883). Further: nearly all actives have a fitted effect of over 50% in size. Further: potency means the concentration at half of the fitted maximal effect. In outline:
as §4

Test [14] in a line: A CellTox Green Cytotoxicity Assay to monitor cytotoxicity in HEK293 cells - 8 hour (AID 1224884). Further: nearly all actives have a fitted effect of over 35% in size. A digest of the protocol:
as §1

A short description of test [15]: qHTS RealTime-Glo MT Cell Viability Assay in HepG2 cells - 16 hour (AID 1224885). Further: nearly all actives have a fitted effect of over 50% in size. Further: potency means the concentration at half of the fitted maximal effect. A digest of the protocol: as §5
The nature of test [16]: A CellTox Green Cytotoxicity Assay to monitor cytotoxicity in HEK293 cells - 16 hour (AID 1224888). Further: nearly all actives have a fitted effect of over 35% in size. In outline: as §1
Test [17] in a line: qHTS RealTime-Glo MT Cell Viability Assay in HepG2 cells - 0 hour (AID 1224889). Further: nearly all actives have a fitted effect of over 50% in size. Further: potency means the concentration at half of the fitted maximal effect. In outline:
as §5

Test [18] is described as follows: A CellTox Green Cytotoxicity Assay to monitor cytotoxicity in HepG2 cells - 8 hour (AID 1224890). Further: nearly all actives have a fitted effect of over 45% in size. Further: potency means the concentration at half of the fitted maximal effect. A digest of the protocol: as §4
The nature of test [19]: qHTS RealTime-Glo MT Cell Viability Assay in HEK293 cells - 24 hour (AID 1224886). Further: nearly all actives have a fitted effect of over 50% in size. Further: potency means the concentration at half of the fitted maximal effect. In outline: as §2
Test [20] is described as follows: qHTS RealTime-Glo MT Cell Viability Assay in HEK293 cells - 8 hour (AID 1224887). Further: nearly all actives have a fitted effect of over 50% in size. Further: potency means the concentration at half of the fitted maximal effect. In outline:
as §3

“And” between values parts separate entries of the source, which are not always exact repeats. Equal values may be shown once. Records with an inconclusive call do not appear. Where a structure was tested more than once in an assay, its records may differ in their call. The source made the active and inactive calls. The call rests on the fitted dose curve; in most records, active means well fitted curve in the direction sought with a large enough effect in the repeat runs; inconclusive means weak or mixed curves; inactive means no such curve, though single readings can be large; an effect the other way counts as inactive or inconclusive.
On the % scale 0 is the no-effect control and ±100 the full control effect.

For the compound `Cc1ccc(C)c(O)c1C`, the Potency entry in [1], in test [2], in test [3], in test [5], in test [6] and in [7] was “inactive” each time. Moreover, the Potency entry in test [8], in test [9], in test [10], in [11], in test [12] and in [13] was “inactive” throughout. Moreover, the Potency result in [14], in [15], in test [16] and in [17] was “inactive” each time. Further, the max response in test [4] was 1.3% (inactive) and 2.18% (inactive).

`Nc1ccc(S(=O)(=O)Nc2cnc3ccccc3n2)cc1`: the Potency result in test [1], in test [2], in [3], in test [5], in [6] and in test [7] was “inactive” in each case. In addition, the Potency entry in test [8], in test [9], in test [10], in test [11], in [12] and in test [13] was “inactive” throughout. For the same compound, the Potency result in [14], in test [15], in test [16], in test [17] and in [18] was “inactive” in each case. Besides, in test [4], the max response is -2.7% (inactive) and 1.7% (inactive).

`CC(C)=CCC/C(C)=C\CO`: the Potency entry in test [1], in [3], in [5], in test [6], in test [7] and in test [8] was “inactive” each time. Also, the Potency result in [9], in test [10], in test [11], in test [12], in test [13] and in test [14] was “inactive” each time. The Potency result in test [15], in test [19], in [20], in test [16] and in test [17] was “inactive” throughout. In addition, the max response in [4] is 0.916% (inactive) and 13.7% (inactive).

On to `COc1ccc(C(=O)CC(=O)c2ccc(C(C)(C)C)cc2)cc1`, for which the Potency entry in test [1], in [3], in test [5], in [7], in test [10] and in test [11] was “inactive” each time. Also, the Potency entry in [14], in [15], in test [16] and in test [17] was “inactive” each time. Also, the Potency was 29.6 µM (active) in [4]; “inactive and 67.4 nM (active)” in test [6]; “inactive and 75.6 nM (active)” in [8]; “inactive and 67.4 nM (active)” in test [9]; “inactive and 75.6 nM (active)” in test [12]; “inactive and 67.4 nM (active)” in test [13]. In addition, the Potency in test [19] was 29.6 µM (active) and inactive; in [18], “inactive and 75.6 nM (active)”. Also, the max response in test [4] is -14% (inactive).

For `COC(=O)C1=C(C)NC(C)=C(C(=O)OCCN(C)Cc2ccccc2)C1c1cccc([N+](=O)[O-])c1` (stereo not given), the Potency result in [1], in [5], in test [6], in test [11], in [12] and in [14] was “inactive” throughout. In addition, the Potency result in test [16] and in test [18] was “inactive” throughout. For the same compound, the Potency in test [3] is 24.4 µM (active) and 19 µM (active); in test [4], 24.4 µM (active) and 16.9 µM (active); in test [7] it was 43.4 µM (active); in test [8], 48.7 µM (active) and inactive; in test [9] it was 48.7 µM (active) and inactive; in [10], 5.46 µM (active) and 6.01 µM (active). The Potency was 48.7 µM (active) and inactive in test [13]; 24.4 µM (active) and 10.7 µM (active) in [15]; 21.7 µM (active) and 19 µM (active) in [19]; 24.4 µM (active) and 19 µM (active) in [20]; 6.13 µM (active) and 3.38 µM (active) in test [17].

In the case of `c1ccc2c(c1)Oc1ccccc1S2`, the Potency is 49.8 µM (active) and inactive in [1]; 49.8 µM (active) and inactive in test [11]. Further, the Potency result in test [2], in test [3], in [6], in test [7], in test [8] and in test [9] was “inactive” in each case. Also, the Potency entry in [10], in test [12], in [13], in [14], in test [15] and in [20] was “inactive” in each case. The Potency entry in test [16] and in test [17] was “inactive” each time. Besides, in [4], the max response is -19.5% (inactive) and -6.23% (inactive).

Consider `CNCCCC12CCC(c3ccccc31)c1ccccc12`, for which the Potency in test [1] is 49 µM (active); in test [2] it was 54.9 µM (active); in test [4], 49 µM (active) and 23.9 µM (active); in test [5] it was 54.9 µM (active); in [6], 54.9 µM (active) and 26.8 µM (active); in test [7] it was 43.6 µM (active) and 23.9 µM (active). Also, the Potency was 43.6 µM (active) and 23.9 µM (active) in test [8]; 34.7 µM (active) and 23.9 µM (active) in test [9]; 49 µM (active) in [11]; 34.7 µM (active) and 23.9 µM (active) in [13]; 49 µM (active) in [15]; 49 µM (active) in [19]. The Potency entry in test [3], in test [12] and in [14] was “inactive” throughout.

For `O=Cc1ccccc1O`, the Potency entry in test [1], in test [3], in test [5], in test [6], in test [7] and in test [8] was “inactive” each time. In addition, the Potency entry in test [9], in test [10], in test [11], in test [12], in test [13] and in test [14] was “inactive” throughout. The Potency entry in test [15], in test [19], in test [16], in [17] and in [18] was “inactive” in each case. Also, the max response in test [4] was 3.18% (inactive) and 0.0852% (inactive).

As to `Clc1nc(Cl)c(Cl)c(Cl)c1Cl`, the Potency in test [1] was 43.9 µM (active) and inactive. Moreover, the Potency entry in test [2], in test [3], in test [5], in [6], in [7] and in test [8] was “inactive” in each case. Further, the Potency result in test [9], in [10], in test [11], in test [12], in [13] and in test [14] was “inactive” each time. The Potency entry in test [15], in [16], in [17] and in test [18] was “inactive” each time. Moreover, the max response in [4] is 1.46% (inactive) and 24.5% (inactive).

On to `O=CCCCC=O`, for which the Potency entry in test [1], in test [3], in test [5], in test [6], in [7] and in test [10] was “inactive” throughout. The Potency entry in [11], in test [12], in test [14], in [15], in test [16] and in test [17] was “inactive” each time. Moreover, the Potency result in [18] is “inactive”. Moreover, the Potency in [4] was 42.1 µM (active). In [4], the max response was 3.08% (inactive).

As to `O=C(c1ccccc1)c1ccccc1O`, in [2], the Potency result is “inactive”.

The record behind these values is PubChem BioAssay (Tox21).
